The values that follow come from PubChem BioAssay.

Activity calls are given as the source filed them.

For test [1], the system named is PRMT1 (protein arginine N-methyltransferase 1). In words: small molecules binding arginine methyltransferase PRMT1 – biochemical, small-molecule microarray, 635 nm fluorescence, primary screen (AID 1088).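 Also: binding of Prmt1 protein to compounds spotted on small-molecule microarray slides.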 Conditions: higher = more signal.
Test [2] is described as follows: growth effects on S. cerevisiae YJM789 – YJM789 clinical isolate, OD600, 24 h, basal, primary screen (AID 1089).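 Also: growth of clinical yeast isolate S. cerevisiae YJM 789 seeded 1000 cells per well; test concentration not given here.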 The following applies: higher = more signal, called active from +8 up or from −8 down.
Test [3] in a line: S. pombe growth modifiers, basal conditions – strain 972, OD600, 24 h, no modulator, primary screen (AID 1090).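 Also: basal condition with compound alone and no growth modifier present; test concentration not given here.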 Conditions: S. pombe 972 growth, higher = more signal, called active from +8 up or from −8 down.
Test [4] can be described thus: budding yeast growth modifiers under rapamycin – strain BY4716, OD600, 96 h, primary screen (AID 1091). Also: test concentration not given here. Conditions: S. cerevisiae BY4716 + rapamycin, higher = more signal, called active from +8 up or from −8 down.
Test [5] addresses Torsin-1A-interacting protein 2 (Homo sapiens) (UniProt Q8NFQ8). Put plainly: small molecules binding lysate-expressed LULL1 – cell lysate, human LULL1 lysate, 635/667 nm fluorescence, primary screen (AID 1092).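 Also: probe is lysate of COS7 cells overexpressing human LULL1; score merges per-feature 667 nm fluorescence with signal-to-noise.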 Conditions: small-molecule microarray, hLULL1 lysate binding, 635 nm fluorescence; higher = more signal.
Test [6] can be described thus: optical density change of DRC41 E. coli – strain DRC41, OD650, 24 h, E. coli filamentation project, primary screen (AID 1093).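 Also: MC1000 strain lacking acrAB efflux and sulA so SOS filamentation is blocked; test concentration not given here.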 The following applies: E. coli DRC41 growth, higher = more signal, called active from +8 up or from −8 down.
The nature of test [7]: probe aLefty2 binding to arrayed compounds – biochemical, biotinylated probe, 635/667 nm fluorescence, primary screen (AID 1094).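 Also: score merges spot fluorescence near 667 nm with spot signal-to-noise ratio.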 Conditions: small-molecule microarray, higher = more signal.
In test [8] the test system is Noggin (protein binding on small-molecule microarray). Put plainly: small molecules binding Noggin protein – biochemical, 635/667 nm fluorescence, primary screen (AID 1095).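 Also: score merges 667 nm feature fluorescence with signal to noise over triplicate slides.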 The following applies: 635 nm fluorescence, higher = more signal.
The target in test [9] is Neurogenic locus notch homolog protein 3 (Homo sapiens) (UniProt Q9UM47). Put plainly: small molecules binding NOTCH3 protein – biochemical, 635/667 nm fluorescence, primary screen (AID 1096). The following applies: small-molecule microarray, 635 nm fluorescence, higher = more signal.
Chain of Neurogenic locus notch homolog protein 3 (Homo sapiens) (Q9UM47 whole entry, looked up): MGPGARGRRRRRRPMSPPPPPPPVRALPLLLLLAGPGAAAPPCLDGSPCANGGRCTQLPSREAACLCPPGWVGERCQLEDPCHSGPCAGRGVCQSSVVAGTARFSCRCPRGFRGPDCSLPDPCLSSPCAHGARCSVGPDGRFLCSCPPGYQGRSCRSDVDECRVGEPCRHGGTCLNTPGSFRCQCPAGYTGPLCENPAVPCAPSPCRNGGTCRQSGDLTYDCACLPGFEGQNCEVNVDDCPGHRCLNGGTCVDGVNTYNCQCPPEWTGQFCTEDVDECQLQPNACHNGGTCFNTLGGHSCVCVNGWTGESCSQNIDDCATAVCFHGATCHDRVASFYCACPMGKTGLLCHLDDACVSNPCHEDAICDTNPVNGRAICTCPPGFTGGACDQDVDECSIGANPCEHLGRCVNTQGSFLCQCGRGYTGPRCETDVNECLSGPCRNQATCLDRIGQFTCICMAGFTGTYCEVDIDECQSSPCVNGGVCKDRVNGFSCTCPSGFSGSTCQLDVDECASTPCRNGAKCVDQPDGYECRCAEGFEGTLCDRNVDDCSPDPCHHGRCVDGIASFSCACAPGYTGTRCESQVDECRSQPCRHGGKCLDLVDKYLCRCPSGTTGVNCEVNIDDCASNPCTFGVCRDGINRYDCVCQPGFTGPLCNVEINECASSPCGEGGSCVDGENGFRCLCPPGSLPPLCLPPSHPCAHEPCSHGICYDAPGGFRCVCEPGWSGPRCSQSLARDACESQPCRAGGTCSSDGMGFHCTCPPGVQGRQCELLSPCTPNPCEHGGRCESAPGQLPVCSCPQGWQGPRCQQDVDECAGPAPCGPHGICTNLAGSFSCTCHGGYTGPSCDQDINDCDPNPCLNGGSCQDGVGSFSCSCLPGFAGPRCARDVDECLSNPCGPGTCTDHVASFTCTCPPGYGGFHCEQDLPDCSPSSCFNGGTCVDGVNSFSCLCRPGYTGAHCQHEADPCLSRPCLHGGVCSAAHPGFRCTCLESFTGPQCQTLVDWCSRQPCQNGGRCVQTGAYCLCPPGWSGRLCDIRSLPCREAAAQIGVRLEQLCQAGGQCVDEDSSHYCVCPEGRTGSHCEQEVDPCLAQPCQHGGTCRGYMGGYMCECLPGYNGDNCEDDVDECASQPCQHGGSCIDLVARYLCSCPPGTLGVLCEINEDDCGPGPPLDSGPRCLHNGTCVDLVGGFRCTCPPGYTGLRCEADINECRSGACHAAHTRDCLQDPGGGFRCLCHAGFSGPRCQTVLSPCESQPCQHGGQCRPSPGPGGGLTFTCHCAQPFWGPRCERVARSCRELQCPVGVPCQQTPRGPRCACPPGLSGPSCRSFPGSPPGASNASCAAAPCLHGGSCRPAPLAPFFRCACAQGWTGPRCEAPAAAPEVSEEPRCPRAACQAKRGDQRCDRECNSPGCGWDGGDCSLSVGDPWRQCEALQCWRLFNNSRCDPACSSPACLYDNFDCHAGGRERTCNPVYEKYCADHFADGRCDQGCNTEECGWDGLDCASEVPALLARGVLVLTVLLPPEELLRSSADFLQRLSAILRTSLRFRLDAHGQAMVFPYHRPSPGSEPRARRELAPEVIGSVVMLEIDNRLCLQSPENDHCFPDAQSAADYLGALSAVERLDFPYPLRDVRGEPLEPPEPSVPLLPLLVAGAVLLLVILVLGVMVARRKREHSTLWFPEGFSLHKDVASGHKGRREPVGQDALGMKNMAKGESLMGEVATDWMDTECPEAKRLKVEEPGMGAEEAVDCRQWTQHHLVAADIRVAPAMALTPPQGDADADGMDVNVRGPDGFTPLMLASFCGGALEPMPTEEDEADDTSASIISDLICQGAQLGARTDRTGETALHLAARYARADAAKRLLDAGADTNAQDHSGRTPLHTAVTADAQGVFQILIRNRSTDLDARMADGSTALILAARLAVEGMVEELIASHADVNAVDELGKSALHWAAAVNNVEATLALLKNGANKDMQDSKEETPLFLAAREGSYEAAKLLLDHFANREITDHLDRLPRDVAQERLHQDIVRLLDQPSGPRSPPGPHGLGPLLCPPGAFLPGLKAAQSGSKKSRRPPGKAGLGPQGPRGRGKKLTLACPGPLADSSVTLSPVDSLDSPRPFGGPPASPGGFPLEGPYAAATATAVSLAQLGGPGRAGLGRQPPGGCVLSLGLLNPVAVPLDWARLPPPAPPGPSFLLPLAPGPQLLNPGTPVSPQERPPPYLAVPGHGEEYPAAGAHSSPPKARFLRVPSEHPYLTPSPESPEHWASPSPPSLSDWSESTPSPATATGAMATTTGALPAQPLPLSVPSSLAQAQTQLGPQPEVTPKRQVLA
A short description of test [10]: probe aEGFR binding to arrayed compounds – biochemical, biotinylated probe, 635/667 nm fluorescence, primary screen (AID 1097).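 Also: probe is a biotinylated anti-EGFR antibody binding compounds printed on slides; score combines fluorescence near 667 nm and signal to noise of each spot.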 Conditions: small-molecule microarray, higher = more signal.

Chain of Torsin-1A-interacting protein 2 (Homo sapiens) (Q8NFQ8 whole entry, looked up): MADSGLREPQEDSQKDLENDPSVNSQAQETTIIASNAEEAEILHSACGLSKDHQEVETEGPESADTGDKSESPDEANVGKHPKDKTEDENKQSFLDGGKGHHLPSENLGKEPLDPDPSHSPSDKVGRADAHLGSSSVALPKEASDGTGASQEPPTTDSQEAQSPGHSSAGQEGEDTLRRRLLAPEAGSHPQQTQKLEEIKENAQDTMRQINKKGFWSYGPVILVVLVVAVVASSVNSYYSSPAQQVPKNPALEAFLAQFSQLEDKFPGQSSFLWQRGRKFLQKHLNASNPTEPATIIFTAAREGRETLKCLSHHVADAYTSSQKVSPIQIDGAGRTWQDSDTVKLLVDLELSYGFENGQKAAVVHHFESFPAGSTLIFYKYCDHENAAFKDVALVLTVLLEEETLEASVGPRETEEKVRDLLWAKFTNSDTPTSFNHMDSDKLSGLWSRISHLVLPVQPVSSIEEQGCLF

Regarding `[N-]=[N+]=NCc1ccccc1C[C@]1(C(=O)NCCN2CCOCC2)N=C(c2ccc(OCCCO)cc2)O[C@H]1c1ccccc1`, the composite z-score is 1.54 in test [1]; 3.22 in test [5]; -0.0519 in test [7]; 1.88 in [8]; 0.626 in test [9]; -0.0382 in test [10]. Besides, the z-score in test [2] was -2.01 (inactive); in test [3] it was -0.85 (inactive); in test [4], -2.06 (inactive); in test [6] it was 0.677 (inactive).
Take `COCCOC(=O)N1C(=O)[C@@]2(c3cc(C#Cc4ccc(OC)cc4)ccc31)[C@H](C(=O)N1CCc3cc(OC)c(OC)cc3C1)[C@H]1C(=O)O[C@H](c3ccccc3)[C@H](c3ccccc3)N1[C@@H]2c1ccc(OCCO)cc1`: the composite z-score in [1] is 1.33; in test [5], 1.32; in test [7], -0.104; in test [8], 1.22; in [9], 1.15; in test [10] it was 0.0343. Besides, the z-score was 2.2 (inactive) in [2], 1.36 (inactive) in test [3], 5.75 (inactive) in [4] and 0.816 (inactive) in [6].
`CC[C@@H]1[C@@H]2C3C(=O)N(CC)C(=O)C3CC(=O)[C@@H]2[C@H](c2ccc(C)cc2)N1S(=O)(=O)c1ccc(C)cc1` (stereo not given in full): the composite z-score in test [1] was 1.29; in test [5], 3.3; in [7], -0.128; in [8], 0.381; in [9] it was 0.919; in [10] it was -0.0371. Also, the z-score is -2.69 (inactive) in test [2], 0.321 (inactive) in test [3], 0.336 (inactive) in [4] and 0.957 (inactive) in [6].
Take `O=C1NC(=O)C2C1C=CC(C(O)c1ccc3c(c1)OCO3)N2Nc1ccc(Cl)cc1Cl` (stereo not given): the composite z-score was 0.0405 in test [1]; 2.94 in [5]; 0.15 in [7]; 0.132 in test [8]; 0.361 in test [9]; -0.108 in test [10]. Further, the z-score in [2] was -3.53 (inactive); in test [3] it was -0.462 (inactive); in test [4], 0.142 (inactive); in test [6], -1.14 (inactive).
Turning to `N#Cc1ccc(NN2C(C(O)c3ccccc3)C=CC3C(=O)N(c4ccccc4)C(=O)C32)cc1` (stereo not given), the composite z-score is -0.827 in [1]; 3.29 in test [5]; 0.228 in test [7]; -0.229 in test [8]; 0.552 in test [9]; -0.0531 in test [10]. In addition, the z-score in test [2] is -0.541 (inactive); in [3] it was 0.836 (inactive); in test [4] it was 1.77 (inactive); in test [6] it was -0.676 (inactive).
In the case of `CC(C)(C)OC(=O)CC[C@@]1(C(=O)N2CCCCC2)N=C(c2ccc(OCCCO)cc2)O[C@@H]1c1ccccc1N=[N+]=[N-]`, the composite z-score in test [1] was 1.53; in [5], 3.49; in test [7], 0.253; in test [8], 0.369; in [9] it was 1.03; in test [10], 0.208. In addition, the z-score in [2] is -0.336 (inactive); in test [3], -0.029 (inactive); in [4] it was -0.183 (inactive); in test [6], 1.11 (inactive).
Consider `CCCN1C(=O)[C@@H]2Cc3c([nH]c4ccccc34)[C@@H](c3cccc(O)c3)N2C1=O`, for which the composite z-score in test [1] was 0.213; in test [5] it was 0.379; in test [7], -0.0823; in test [8], 0.287; in test [9] it was 0.423; in test [10], -0.0424. The z-score in test [2] is -0.521 (inactive); in [3], -0.132 (inactive); in test [4], 0.385 (inactive); in [6], 0.317 (inactive).
Consider `C[N+](C)(C)CCCCCCNC(=O)[C@@H]1C[C@@H]2C(=O)NCC(=O)N2[C@@H]1c1cccc(OCCO)c1`, for which the composite z-score in test [1] was 1.55; in [5], 2.23; in [7] it was -0.207; in test [8], 1.49; in test [9], 1.1; in test [10], -0.0531. Moreover, the z-score in test [2] was -0.947 (inactive); in [3] it was 0.0641 (inactive); in test [4], -0.683 (inactive); in [6], 1.3 (inactive).
`CN(C)CCCNC(=O)[C@@]1(Cc2ccccc2I)c2ccccc2C(=O)N(Cc2ccccc2Cl)[C@H]1c1ccc(CO)cc1`: the composite z-score in test [1] was 0.9; in test [5] it was 2.78; in [7] it was 0.222; in test [8], -0.819; in [9], -0.063; in [10], 0.147. The z-score in test [2] was -0.531 (inactive); in test [3] it was -19.8 (active); in test [4], -2.99 (inactive); in test [6] it was -1.7 (inactive).
Consider `O=c1c2ccc(Br)cc2nc(-c2ccccc2)n1Cc1cccc(O)c1`, for which the composite z-score in test [1] was 0.529; in [5], 1.86; in test [7] it was -0.0614; in test [8], -0.0706; in test [9], 0.343; in [10] it was -0.0721. Besides, the z-score in [2] was -1.52 (inactive); in [3] it was -2.91 (inactive); in [4] it was -0.511 (inactive); in test [6], 1.38 (inactive).
Take `C=CCN1C(=O)[C@@]2(O[C@@H](CCO)[C@H]([Si](C)(C)c3ccc(OC)cc3)[C@H]2C)c2cc(NC(=O)[C@H](C)O)ccc21`: the composite z-score in test [1] is 1.54; in [5], 3.15; in test [7], -0.0622; in test [8], 0.959; in test [9], 0.759; in test [10], -0.0485. The z-score in test [2] was 0.988 (inactive); in test [3] it was -1.64 (inactive); in test [4] it was -0.0361 (inactive); in test [6] it was 0.571 (inactive).
In the case of `OCc1ccc(-c2cc[n+](Cc3cccc(OC(F)(F)F)c3)cc2)cc1`, the composite z-score in [1] was 1.26; in [5], 1.99; in test [7], 0.353; in test [8], 0.876; in [9] it was 1.05; in test [10] it was -0.0016. Further, the z-score in test [2] is -1.54 (inactive); in test [3], -19.5 (active); in [4], 5.75 (inactive); in test [6], 0.261 (inactive).
As for `C=CCC(OC(C)=O)[C@@H]1[C@@H](N(Cc2cccc3ccccc23)C(=O)Cc2ccc(F)cc2)c2cc(OCCCO)ccc2N1C(=O)Cc1ccc(OC)cc1` (stereo not given in full), the composite z-score is -0.151 in test [1]; -0.0743 in test [5]; -0.0137 in test [7]; 0.122 in test [8]; 0.159 in test [9]; -0.309 in test [10]. The z-score was -1.18 (inactive) in test [2], 0.246 (inactive) in test [3], -0.72 (inactive) in test [4] and 0.802 (inactive) in test [6].
With `COCCOC(=O)N1C(=O)[C@@]2(c3cc(C#CCC(C(=O)OC)C(=O)OC)ccc31)[C@H](c1ccc(OCCO)cc1)N1[C@H](c3ccccc3)[C@H](c3ccccc3)OC(=O)[C@H]1[C@@H]2C(N)=O`, the composite z-score in [1] is 1.51; in test [5], 3.22; in test [7], 0.011; in [8], 0.543; in [9] it was 1.13; in test [10], -0.0238. Moreover, the z-score in [2] is 1.47 (inactive); in test [3], 0.561 (inactive); in test [4], 4.48 (inactive); in test [6], 0.237 (inactive).
